Screens as filed in PubChem BioAssay.
In the library only some 6.8% were active in any assay of this set; here they are far more common.
C diff growth = C. difficile growth inhibitors, primary screen, HTS; Clostridium difficile clinical isolate growth, OD600, 24 h; active compounds read low; growth activity, negative = inhibition, % at 16 µg/mL (by protocol); 86,000 compounds, 0.25% hits;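 active means mean growth activity at or below -80% and every replicate also at or below -80%; inconclusive means mean at or below -80% but some replicate above -80%; inactive means mean growth activity above -80%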
Tcruzi prolif = T. cruzi intracellular proliferation inhibitors, primary screen, cell-based, beta-gal Tulahuen parasites, NIH3T3 host, luminescence. T. cruzi beta-gal in NIH3T3, GalScreen luminescence, 90 h. inhibition, % at 8.34 µM. 77,000 compounds, 5.9% hits;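 active means mean inhibition above about 93%, with at least 55% of replicates each passing it, limit read from the data, passing the limit was not always enough; inconclusive means only one of those two conditions holds; inactive means neither condition holds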
Pf Dd2 inh = P. falciparum Dd2 growth inhibitors, primary screen, SYBR Green fluorescence, single dose replicates; 72 h; active compounds read low; activity change, % at 10 µM; 94,000 compounds, 2.3% hits; AID 1159554, 2015; in the data active means activity change below about -80%; inconclusive means no clear call, values can overlap the other calls
Numbers stand for hits; n = inactive; u = inconclusive; x = no result given; ! = a repeat was not active.

SMILES	C diff growth	Tcruzi prolif	Pf Dd2 inh
COc1ccc(NC(=O)Nc2ccc3c(c2)C(=O)N([C@@H](C)CO)C[C@H](C)[C@H](CN(C)CC2CCCCC2)OCCCC[C@H](C)O3)cc1	n	n	-84.4
CCCC#Cc1ccc2c(c1)O[C@@H](CN(C)C)[C@H](C)CN([C@H](C)CO)S2(=O)=O	n	n	n
COc1ccc(S(=O)(=O)N(C)C[C@@H]2OCCCC[C@@H](C)Oc3ccc(NC(=O)NC4CCCCC4)cc3C(=O)N([C@@H](C)CO)C[C@@H]2C)cc1	n	n	u
C[C@@H]1CN([C@H](C)CO)C(=O)Cc2cc(NC(=O)CCCCCC(=O)Nc3ccccc3N)ccc2O[C@@H]1CN(C)Cc1ccc(-c2ccccc2)cc1	n	n	n
CCCN1C[C@@H](C)[C@@H](OC)CN(C)C(=O)c2ccc(NC(=O)c3cnccn3)cc2OC[C@H]1C	x	n	n
COc1ccc(C#Cc2cnc3c(c2)C(=O)N([C@H](C)CO)C[C@H](C)[C@H](CN(C)Cc2cccc(C)c2)O3)cc1OC	n	n	n
C[C@H]1CCCCO[C@H](CN(C)Cc2ccc(Cl)c(Cl)c2)[C@@H](C)CN([C@@H](C)CO)C(=O)c2cc(NC(=O)Nc3ccc4c(c3)OCO4)ccc2O1	n	n	n
O=C(Nc1ccc(C(F)(F)F)cc1)N1[C@@H]2CNC[C@H]1C2c1ccc(-c2ccccc2)cc1 (stereo not given in full)	-98.9!	x	n
Cc1ccccc1-c1cnc2c(c1)C(=O)N([C@H](C)CO)C[C@@H](C)[C@@H](CN(C)C(=O)c1ccncc1)O2	n	n	n
O=C(c1ccccn1)N1CC(=O)N2[C@H](C1)[C@@H](c1ccc(C#CCc3ccccc3)cc1)[C@@H]2CO	n	x	-81.9
C[C@@H]1CN([C@H](C)CO)C(=O)c2cc(C#Cc3cccnc3)cnc2O[C@H]1CN(C)Cc1ccc(F)cc1	n	x	n
O=S(=O)(c1ccc(-c2ccccc2)cc1)N1C[C@@H]2N[C@H](C1)C2c1ccc(-c2ccccc2)cc1 (stereo not given in full)	n	x	-87!
C[C@@H]1CN([C@@H](C)CO)C(=O)c2cc(NC(=O)Nc3ccc(C(F)(F)F)cc3)ccc2O[C@H]1CN(C)C(=O)Nc1cccc2ccccc12	n	n	-87.0
COc1ccc(NC(=O)Nc2cccc3c2O[C@H](CN(C)Cc2ccc(C(=O)Nc4ccccc4N)cc2)[C@@H](C)CN([C@@H](C)CO)C3=O)cc1	n	n	-88
COc1ccc(S(=O)(=O)N(C)C[C@@H]2Oc3ncc(-c4cc5ccccc5o4)cc3C(=O)N([C@H](C)CO)C[C@@H]2C)cc1	n	n	-86
COc1cccc(C#Cc2ccc([C@H]3[C@H](CO)N4C(=O)CN(C(C)=O)C[C@@H]34)cc2)c1	n	x	n
C[C@H](CO)N1C[C@H](C)[C@H](CN(C)C(=O)C2CCCCC2)OCCCC[C@H](C)Oc2ccc(NC(=O)c3ccncc3)cc2C1=O	n	n	n
C[C@@H]1CN([C@@H](C)CO)C(=O)c2cc(NC(=O)CCN3CCOCC3)ccc2O[C@@H]1CN(C)S(=O)(=O)c1ccc(Cl)cc1	n	n	n
COc1ccc(CNC(=O)C[C@H]2C[C@H]3c4cc(NC(=O)C5CCC5)ccc4O[C@H]3[C@H](CO)O2)cc1	n	n	n
CCCN(C)C[C@H]1Oc2cc(C#Cc3ccccc3)ccc2S(=O)(=O)N([C@@H](C)CO)C[C@H]1C	n	n	n
CO[C@H]1CN(C)C(=O)c2cc(NC(=O)NC(C)C)ccc2OC[C@@H](C)N(Cc2ccccn2)C[C@@H]1C	x	n	n
COc1ccc2c3c([nH]c2c1)[C@H](CO)N(C(=O)Nc1ccc(F)cc1)CC31CCN(Cc2cc(F)ccc2F)CC1	n	x	n
CO[C@H]1CN(C)C(=O)c2ccc(NC(=O)c3ccccc3F)cc2OC[C@H](C)N(CC2CC2)C[C@@H]1C	n	x	n
OC[C@@H]1Nc2ccc(-c3cccc(F)c3)cc2[C@@H]2[C@H]1CCN2Cc1ccc(F)cc1	n	n	-81
C[C@H](NC(=O)C[C@@H]1C=C[C@@H](NC(=O)Nc2ccc3c(c2)OCO3)[C@@H](CO)O1)c1ccccc1	n	x	n
SMILES	C diff growth	Tcruzi prolif	Pf Dd2 inh
O=C(C[C@@H]1CC[C@H](NC(=O)Cc2cccnc2)[C@@H](CO)O1)Nc1ccccc1	n	x	n
COc1ccc(NC(=O)Nc2ccc3c(c2)C(=O)N([C@H](C)CO)C[C@@H](C)[C@@H](CN(C)C(=O)Nc2ccc4c(c2)OCO4)OCCCC[C@@H](C)O3)cc1	n	n	-90
C[C@H](CO)N1C[C@H](C)[C@H](CN(C)Cc2cccnc2)Oc2cc(C3=CCCC3)ccc2S1(=O)=O	n	n	n
Cc1ccc(-c2ccc([C@H]3[C@H](CO)N4CCCCN(S(=O)(=O)c5cccc(C)c5)C[C@@H]34)cc2)cc1	n	n	n
O=C(C[C@H]1CC[C@@H]2[C@H](COC[C@H](O)CN2Cc2ccc3c(c2)OCO3)O1)Nc1ccccc1	n	n	n
C[C@@H]1CN([C@@H](C)CO)C(=O)c2cccc(NC(=O)Nc3ccc(C(F)(F)F)cc3)c2O[C@@H]1CN(C)C(=O)Nc1cccc2ccccc12	n	n	n
C[C@@H]1CCCCO[C@@H](CN(C)Cc2ccc(C(=O)Nc3ccccc3N)cc2)[C@@H](C)CN([C@H](C)CO)C(=O)c2cc(NC(=O)c3ccccc3)ccc2O1	n	x	-83.7
N#C[C@@H]1[C@H](c2ccccc2-c2ccc(F)cc2)[C@H](CO)N1C(=O)NC1CCCC1	n	x	-92
O=C(C[C@H]1CC[C@H]2[C@@H](COC[C@H](O)CN2C(=O)Nc2ccc(Cl)cc2)O1)NCCc1ccncc1	n	n	n
O=C(Nc1ccc(F)cc1)N1[C@@H]2CNC[C@H]1C2c1ccc(-c2ccccc2)cc1 (stereo not given in full)	n	x	n
COCC(=O)N1C[C@H](C)[C@H](OC)CN(C)C(=O)c2cc(NC(=O)c3ccccc3)ccc2OC[C@H]1C	x	x	n
COc1cccc(S(=O)(=O)N2CCC3(CC2)CN(C(=O)Nc2ccc(F)cc2)[C@@H](CO)c2[nH]c4cc(OC)ccc4c23)c1	n	x	n
C[C@@H]1CCCCO[C@@H](CN(C)C(=O)Nc2ccc3c(c2)OCO3)[C@@H](C)CN([C@H](C)CO)C(=O)c2cc(NC(=O)Nc3ccc(C(F)(F)F)cc3)ccc2O1	n	n	n
COc1ccc(CN(C)C[C@@H]2Oc3c(NC(=O)CCCCCC(=O)Nc4ccccc4N)cccc3C(=O)N([C@@H](C)CO)C[C@H]2C)cc1	n	x	-90.3
COc1cccc(-c2ccc(C3[C@@H]4CN(C(=O)Cc5ccncc5)C[C@H]3N4)cc2)c1 (stereo not given in full)	n	x	n
